Only a selection was taken, and hits are over-represented in it overall.
IL-1B inflam inh: inhibitors of inflammasome signaling (IL-1 beta secretion); THP-1 LPS/ATP IL-1B secretion, AlphaLISA, 16 h; hits give low values; actives 4.7% (n = 360,000); AID 743279; activity change, % at 57.5 µM; in the data active = activity change below about -50%; inconclusive = mostly about -30% to -49%
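Secreted IL-1B measured by AlphaLISA bead assay after 16 h compound exposure of THP-1 cells; compounds (final up to 57.5 uM) added 1 h before LPS (250 ng/mL) and ATP (1.25 mM) stimulation; lower signal means less secretion.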
DT40 TDP1 CPT: DT40-hTDP1 cell growth loss with CPT; chicken DT40 Tdp1-/-;hTDP1 cells + 20 nM CPT, ATP luminescence, 48 h; Potency, µM (top dose mostly 46.2 µM), inactives show at the highest dose activity change, negative = growth inhibition, hits mostly inhibitors; actives 12% (n = 420,000); AID 686979; also: potency is read from the fitted curve at half-maximal effect; nearly all actives have a fitted effect of over 55% in size
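Chicken DT40 Tdp1-/- cells complemented with human TDP1, 400 cells/well, exposed to compounds plus 20 nM camptothecin for at least 48 h at 37 C; viability read as ATP content by CellTiter-Glo luminescence.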
HT1080 IDH1KD tx: kills HT-1080 cells with IDH1 knockdown. actives 2% (n = 360,000). HT-1080 IDH1 knockdown viability, ATP luminescence, 48 h. AID 686971. Potency, µM (highest dose often 46.1 µM), for the others: top-dose activity, negative = toxicity, hits mostly cytotoxic;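 also: potency is read from the fitted curve at half-maximal effect; 0% = DMSO wells and -100% = cell-free medium wells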
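Luminescent ATP read-out (CellTiter-Glo, 10 min at room temperature) after 48 h compound exposure at 37 °C gave viability of IDH1-knockdown HT-1080 cells. Activity was normalised to DMSO and cell-free wells, then fitted as concentration-response curves.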
ALOX12 inh: blocks human arachidonate 12S-lipoxygenase; P18054; purified 12hLO, xylenol orange hydroperoxide absorbance; Potency, µM (highest dose often 108 µM), for the others: top-dose activity change, negative = inhibition, usual class: inhibitors; actives 1.1% (n = 580,000); AID 1671190; also: potency is read from the fitted curve at half-maximal effect
Target sequence (P18054 whole entry, looked up): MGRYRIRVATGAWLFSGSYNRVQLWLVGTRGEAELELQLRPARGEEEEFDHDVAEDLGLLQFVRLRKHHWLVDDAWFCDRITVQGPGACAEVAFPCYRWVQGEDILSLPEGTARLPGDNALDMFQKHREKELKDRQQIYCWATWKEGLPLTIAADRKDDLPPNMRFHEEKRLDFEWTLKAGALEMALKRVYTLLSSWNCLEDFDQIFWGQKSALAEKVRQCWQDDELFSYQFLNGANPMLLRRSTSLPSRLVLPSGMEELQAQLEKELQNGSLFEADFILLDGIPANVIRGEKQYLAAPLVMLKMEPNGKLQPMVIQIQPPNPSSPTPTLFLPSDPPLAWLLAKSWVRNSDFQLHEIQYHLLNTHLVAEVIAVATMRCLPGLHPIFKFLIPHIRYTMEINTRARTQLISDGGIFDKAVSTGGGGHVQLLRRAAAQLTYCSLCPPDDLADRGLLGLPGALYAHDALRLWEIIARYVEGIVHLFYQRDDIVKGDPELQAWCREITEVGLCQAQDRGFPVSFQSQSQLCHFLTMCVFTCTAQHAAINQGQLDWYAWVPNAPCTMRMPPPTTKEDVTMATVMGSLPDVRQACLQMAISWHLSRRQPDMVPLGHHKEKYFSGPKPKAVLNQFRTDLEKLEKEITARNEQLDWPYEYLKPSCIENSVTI
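Purified human 12hLO (150 nM final) in 25 mM Hepes, 0.01% Triton X-100, pH 7.0 was preincubated 15 min at room temperature with compound. Then 40 uM arachidonic acid was added, 30 min. Hydroperoxide was read by Fe-XO absorbance ratio 573/405 nm.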
DT40 TDP1 no CPT: qHTS for Inhibitors of human tyrosyl-DNA phosphodiesterase 1 (TDP1): qHTS in cells in absence of CPT. actives 15% (n = 420,000). Potency, µM (doses to about 46.2 µM), for the others: top-dose activity change, negative = growth inhibition, usual class: inhibitors. DT40 Tdp1-/- hTDP1 cells, no CPT, ATP luminescence, 48 h; also: potency is read from the fitted curve at half-maximal effect; nearly all actives have a fitted effect of over 55% in size
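Compound effects on proliferation are scored in DT40 Tdp1-/-;hTDP1 cells in the absence of CPT. ATP levels (CellTiter-Glo luminescence) are recorded after a ≥48 hr, 37 °C incubation.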
HT1080-NT tox: kills 2HG-producing HT-1080-NT fibrosarcoma cells | HT-1080-NT fibrosarcoma viability, CellTiter-Glo ATP luminescence, 48 h | Potency, µM (top dose mostly 46.1 µM), for inactives: top-dose activity, negative = less viability, usual class: cytotoxic | actives 1.6% (n = 360,000) | AID 686970;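 also: NT is the 2HG producing partner of a matched IDH1 knockdown line; potency is read from the fitted curve at half-maximal effect; 0% = DMSO-treated cells and -100% = media-only wells without cells; nearly all actives have a fitted effect of over 55% in size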
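Compounds were tested in concentration-response format on HT-1080-NT cells for 48 hours at 37 degrees C. Cell viability came from CellTiter-Glo luminescence; curves were classified by r2, response magnitude and activity.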
Starred values were filed as active, the others as inactive; i = inactive; ? = inconclusive; nt = no result given. Unless noted, calls follow the shape of the dose curve; as a rule, active = well fitted curve in the direction sought with a large enough effect; inconclusive = small, poorly fitted or top-dose-only effect, or another doubt; inactive = no such curve, though single readings can be large; an effect the other way counts as inactive or inconclusive. Unless noted, % is scaled to controls: 0 for no effect and ±100 for the full control effect.

SMILES	IL-1B inflam inh	DT40 TDP1 CPT	HT1080 IDH1KD tx	ALOX12 inh	DT40 TDP1 no CPT	HT1080-NT tox
O=C(c1ccc(NS(=O)(=O)c2ccc(F)cc2)cc1)N1CCCCC1	-13.4	-28.8%	-4.1%	?	?	-5.3%
O=C(COc1ccc(-c2nnco2)cc1)N1CCOCC1	-0.1	3.7%	-2.1%	7.6%	7.0%	0.0%
Cc1cccc(OCC(=O)N2CC(C(=O)NC3CCCCC3)C3(CCOCC3)C2)c1 (stereo not given)	nt	nt	nt	55.6%	nt	nt
CCCCCCCCN1C(=O)[C@H](CC(=O)NCC23CC4CC(CC(C4)C2)C3)C[C@@]2(C(=O)OC)CC(C)(C)CC=C12	8.8	4.0%	-7.4%	-0.9%	?	-0.5%
Fc1ccc(-c2noc3ncnc(NCCc4ccccc4)c23)cc1	nt	?	nt	-12.7%	16.4µM*	nt
Cc1cc(C)cc(NC(=O)N2CCN(c3cc(-c4noc(C)n4)ccc3C)CC2)c1	nt	?	nt	-3.2%	?	nt
COc1ccc(C(=O)N2CCc3ccc(NC(=O)c4ccccn4)cc3C2)cc1F	-1.4	20.6µM*	?	-2.9%	23.1µM*	-20.9%
CCN(CC)S(=O)(=O)c1cc(NC(=O)C(C)N2CCc3ccccc32)ccc1C (stereo not given)	?	?	-24.3%	7.1%	25.9µM*	?
CC[C@]12c3[nH]c4ccc(Cl)cc4c3CCN1C(=O)[C@@H](CC(=O)NCCC1=CCCCC1)C[C@@H]2C(=O)N1CCN(C(=O)c2ccco2)CC1	-22.7	20.6µM*	?	25.1µM*	?	?
COCCn1c(C)cc(C(=O)CSc2nc(C)nc3sc4c(c23)CCC4)c1C	22.1	16.4µM*	-27.4%	-24.2%	20.6µM*	-5.5%
C=CCN(CC=C)C(=O)Nc1ccc(C(C)=O)cc1	nt	nt	nt	-5.2%	nt	nt
CCN1CCCC1CN(Cc1cc2c(C)cc(C)cc2[nH]c1=O)C(=O)NC1CCCCC1 (stereo not given)	-67.4*	23.1µM*	?	?	?	?
O=C(/C=C/c1cnc2ccccc2n1)NCc1ccccn1	nt	nt	nt	80.6%	nt	nt
CC1=C(C(=O)OC2CCCCCC2)C(c2c(F)cccc2Cl)CC(=O)N1 (stereo not given)	nt	?	nt	-21.4%	16.4µM*	nt
CC(=O)c1ccc2c(c1)C1C=CCC1C(c1cc3c(cc1Br)OCO3)N2 (stereo not given)	97.1	3.66µM*	3.66µM*	?	4.61µM*	5.8µM*
Cc1ccc(-c2c[n+](CC(=O)N3c4ccccc4Sc4ccccc43)c3n2CCC3)cc1	-57.9*	5.17µM*	?	?	5.17µM*	?
CNC(=O)Cn1nc(C)c(S(=O)(=O)N2CCOCC2)c1C	9.2	1.7%	6.0%	-6.6%	-1.9%	16.3%
Cc1cc2nc(C(C)(C)C)c(Cc3ccccc3C(F)(F)F)n2c(C)c1Br	47.1	?	?	?	?	?
CCCSCCCNC(=O)c1cc2n(n1)CCCN(Cc1ccc(C)cc1)C2=O	nt	18.4µM*	nt	-21.5%	?	nt
Cc1cccc(N2CCN(CCCNc3ncnc4onc(-c5ccc(F)cc5)c34)CC2C)c1 (stereo not given)	nt	?	nt	?	20.6µM*	nt
c1ccc(-c2noc(-c3cccc4ccccc34)n2)nc1	-0.1	2.7%	-25.5%	11.3%	-23.2%	-8.1%
Cc1ccccc1C(=O)N1CCN(c2ccc(NC(=O)c3ccc4c(c3)OCCO4)cc2)CC1	?	?	-9.9%	-2.8%	23.1µM*	?
CCOc1ccc(C(=O)NCc2ccc3c(c2)CCN3C(=O)c2ccccc2)cc1	nt	13µM*	nt	7.5%	16.4µM*	nt
CCOC(=O)c1cc(-c2ccccc2)n(CCCC(=O)Nc2cccc(C)c2)c1C	nt	16.4µM*	nt	-30.0%	16.4µM*	nt
COc1cnc(-c2ccccn2)nc1Oc1ccc(Cl)cc1	-24.9	1.64µM*	-12.3%	2.1%	1.46µM*	-5.0%
SMILES	IL-1B inflam inh	DT40 TDP1 CPT	HT1080 IDH1KD tx	ALOX12 inh	DT40 TDP1 no CPT	HT1080-NT tox
CCc1ccc(CCN2C(=O)c3ccccc3C2=O)nc1	26.2	-3.0%	?	4.2%	0.4%	27.9%
Cc1n[nH]c(C)c1S(=O)(=O)N(CC(=O)NC(C)c1ccccc1)c1ccc(C(C)C)cc1 (stereo not given)	nt	?	nt	-29.3%	?	nt
COc1ccc(Nc2cc3c(cn2)cc(-c2cccc(C(F)(F)F)c2)n3C)cc1	nt	nt	nt	44.7µM*	nt	nt
CCCCN(C)C(=O)CN1C(=O)NC2(CCOCC2)C1=O	nt	nt	nt	26.2%	nt	nt
COc1cc(Nc2ncc3c(n2)CCN(Cc2ccc(OC(C)C)c(OC)c2)C3)cc(OC)c1	nt	16.4µM*	nt	-26.6%	13µM*	nt
CCCCNC(=O)c1oc2ccc(S(=O)(=O)N3CCCC3)cc2c1C	-19.3	?	-4.5%	-5.6%	?	-13.0%
COc1ccc(-c2nc3c(C(C)(C)C)cc(C(C)(C)C)c(O)c3o2)cc1	nt	nt	nt	28.8%	nt	nt
Clc1cccc(-n2cc(-c3ccccc3)c3c(NC4CCCC4)ncnc32)c1	nt	?	nt	-12.2%	?	nt
Cc1c(Oc2ccc(C#N)c(C#N)c2)cccc1Oc1ccc(C#N)c(C#N)c1	nt	nt	nt	14.2%	nt	nt
CC(=O)N1CCCC(N2CCN(c3cccc(C(F)(F)F)c3)CC2)C1 (stereo not given)	-5.4	3.7%	3.3%	5.2%	2.0%	-0.3%
COc1ccc(S(=O)(=O)NC(=O)C2(C)CCN2C(=O)CC2CCCC2)cc1 (stereo not given)	22.7	-17.6%	6.4%	?	-8.2%	?
O=C1Nc2ccccc2C1=Nc1ccccc1-c1ccccc1	-70.4*	?	5.6%	-12.0%	?	-6.7%
CN(C)c1ccc(C2C=C(c3ccccc3)Nc3nnnn32)cc1 (stereo not given)	nt	?	nt	-24.2%	18.4µM*	nt
COc1ccc(NC(=O)c2ccco2)cc1NC(=O)COc1ccccc1[N+](=O)[O-]	17.8	-13.5%	?	0.0%	-15.5%	0.2%
COc1ccc(OC)c(C2C(C(=O)Nc3ccccc3)=C(C)Nc3nc(SC)nn32)c1 (stereo not given)	nt	nt	nt	6.4%	nt	nt
O=C(N/N=C/c1cc([N+](=O)[O-])ccc1O)c1ccc(COc2ccc3c(c2)CCC3)o1	119.1	2.59µM*	?	?	3.26µM*	?

Source: PubChem BioAssay
